Hit rate of the full screen: of about 69,000 compounds, about 8,600 (12%) showed an effect of 50% or more. For the sample, strong results were picked, then their nearest neighbours and some compounds at random.
test system: Plasmodium berghei; test: Screen against P. berghei liver stage (PbLuc), transformed with Luciferase, at 10uM; format: functional, HepG2; conditions: tested at 10 uM

Row | Structure (SMILES) | INHIBITION
1 | Cc1c(CCC(=O)Nc2ccc(Cl)cn2)cnn1C | -23.4%
2 | CN(Cc1ccco1)C1CCC12CCN(C(=O)c1ccnnc1)CC2 (stereo not given) | -39.3%
3 | CCOc1cc(C)nc(N2CCN(C(=O)c3csnn3)CC2)n1 | 33.8%
4 | COc1cc(C(=O)NCc2cc(N3CCOCC3)ncn2)ccn1 | 63.7%
5 | CSc1nccc(NCc2cc3n(n2)CCCN(C(=O)C2CCC2)C3)n1 | 15.9%
6 | O=C(c1ccccn1)N1CCC2(CC1)COC(COCC1CC1)C2 (stereo not given) | 23.5%
7 | Cc1nc(CN2C(=O)COC3(CCN(Cc4ccsc4)CC3)C2C)cs1 (stereo not given) | 38.2%
8 | O=C(NCCc1ccccc1)N1CCCCC1C1OCCO1 (stereo not given) | 25.7%
9 | O=C(O)CC1COCCN1CCCc1ccccc1 (stereo not given) | 56.2%
10 | CC(C)CCCC(C)NC(=O)c1ccc(OCC(N)=O)cc1 (stereo not given) | 56.4%
11 | CC(C)c1noc(CN(CCC2CCCCC2)CC(N)=O)n1 | 34%
12 | CCN(Cc1noc(C2CCC2)n1)C(=O)CCc1cc2n(n1)CCNC2 | 11.9%
13 | CCc1nc(C2CCCN2C(=O)c2c[nH]c(C)n2)no1 (stereo not given) | 26.1%
14 | CC(=O)Nc1ccc(S(=O)(=O)NC(=O)CCC2CCCO2)cc1 (stereo not given) | 57.2%
15 | O=C(CCn1cnnc1)N1CCCC(c2ncc[nH]2)C1 (stereo not given) | -12.2%
16 | CC(C(=O)Nc1ccc(N2CCCCC2)nc1)n1cncn1 (stereo not given) | 28.8%
17 | Cc1ccc(NC2CCN(C(=O)c3ccc(Cl)o3)CC2)nn1 | -33.5%
18 | Nc1cc(N2CCCC(COc3ccc(F)cc3)C2)ncn1 (stereo not given) | 23.7%
19 | O=C(c1ccncc1)N1C[C@@H]2OCCN(CCN3CCCC3)[C@@H]2C1 | 32.2%
20 | CC(C)(Oc1ccc(C(N)=O)cc1)C(=O)N(CCC#N)CC1CCCO1 (stereo not given) | 28.3%
21 | CC(C)(O)c1cn(C2CCN(C(=O)CCc3ccncc3)CC2)nn1 | 23.9%
22 | CC(CN1CCOCC1)NC(=O)N(C)Cc1ccc(Cl)s1 (stereo not given) | -12.6%
23 | COc1ccc(C)cc1CC(=O)NS(=O)(=O)c1ccc(C(N)=O)cc1 | -2.19%
24 | Cc1nc(C)c(C(C)NCc2c(C(C)C)nn(C)c2N(C)C)s1 (stereo not given) | 1.2%
25 | O=C(CC1CCCC1)N1CCC(c2nnc(-c3ccccn3)o2)CC1 | -18.1%
26 | Cc1nn(C)c(C)c1C1COCCN1C(=O)CC(C)(C)C (stereo not given) | 62.2%
27 | CN(Cc1ccc(F)cc1)C(=O)CN1CCCCC1Cn1cncn1 (stereo not given) | 48.4%

Row | Structure (SMILES) | INHIBITION
28 | Cc1ccc(Oc2cc(F)ccc2O[C@@H]2CCC[C@@H](N)[C@H]2O)cc1 | 94.1%
29 | Cc1csc(CNC(=O)N(C)Cc2ccc([S+](C)[O-])cc2)n1 (stereo not given) | 20.6%
30 | CCCn1cc(NC(=O)c2cccc3cccnc23)ccc1=O | -1.04%
31 | O=S(=O)(N[C@@H]1CCO[C@]2(CCN(CC3CCOCC3)C2)C1)C1CC1 | 1.48%
32 | CCN(Cc1ccncc1)c1cc(C2CCCNC2)nc(C)n1 (stereo not given) | 53.7%
33 | CC(=O)N1CCCC1c1cccc(Cc2ccc(F)cc2)n1 (stereo not given) | 13.6%
34 | CN1CCN(C2CCN(CCOc3ccccc3F)CC2)C1=O | -22.9%
35 | CC(C)(CO)N1CCN(S(=O)(=O)CCCF)CC1 | -15.565%
36 | Cc1cnn(CC(=O)NCC2CCN(c3cc(Cl)ccc3C)C2)c1 (stereo not given) | -47.28%
37 | CCn1cc(CN(C)C(=O)c2cc(C(F)(F)F)n(C)n2)cn1 | -6.42%
38 | CNC(=O)[C@@H](c1ccccc1F)N1CCC[C@H]1C(=O)NC1CCOCC1 | -27.5%
39 | FC(F)(F)COCCN1CCN(c2ccc3nncn3n2)CC1 | 38.8%
40 | CC(C)CN1CC[C@@H]2[C@@H]1CCN2C(=O)N1CCCC1 | 31.9%
41 | Cc1nn(C)c2nc(N3CCC(C(O)c4ccccn4)CC3)sc12 (stereo not given) | 55.4%
42 | CCC1=NC2(CCC(C(=O)Nc3ccc(C)nc3)CC2)C(=O)N1C (stereo not given) | 64.3%
43 | CCN1Cc2ccccc2CC2(CCN(C)CC2)C1=O | 26.5%
44 | CCCc1nc(N2CCCC3(CCNC3)C2)c2cnn(C)c2n1 (stereo not given) | 47.1%
45 | CCNS(=O)(=O)c1ccc(C)c(C(=O)N(C)Cc2ccccc2C)c1 | 67.3%
46 | COc1cccc(S(=O)(=O)NC2CNC(=O)C2)c1 (stereo not given) | -12.2%
47 | c1ccc(OCCNc2ncnc3sc4c(c23)CCNC4)cc1 | 92.1%
48 | CN(C)C(=O)CO[C@H]1CN(Cc2ccoc2)[C@@H]2COC[C@H]12 | 39.5%
49 | CC(C)(C)CC(=O)N1[C@@H](c2ccco2)[C@@H](CO)C[C@]12CCCCNC2=O | 22.2%
50 | CNC(=O)c1cccnc1N1CCN(C/C=C/c2ccccc2)CC1 | 25.1%
51 | COCCNc1cccc(C2CCCN2)n1 (stereo not given) | -31%
52 | CNc1cc(C2CCCN2Cc2ccc(OCC(=O)O)cc2)ccn1 (stereo not given) | -17.7%
53 | NC(=O)CC1CCN(C(=O)NCc2cccc(-n3cccn3)c2)CC1 | -0.378%
54 | O=C1COC2(CCN(Cc3cccnc3)CC2)CN1c1ccccc1 | 48.4%

Row | Structure (SMILES) | INHIBITION
55 | COCCN1C[C@@H]2COC[C@@H](CC(=O)NCc3cccnc3)[C@@H]2C1 | 47.4%
56 | CCNc1c(NC(=O)C2CC2)c(=O)oc2ccccc12 | -21.9%
57 | NCc1cc(NCC(c2ccccn2)N2CCOCC2)ncn1 (stereo not given) | 60.1%
58 | Cc1cc(CN(C)C(=O)c2ccc(F)c(C(F)(F)F)c2)no1 | 23.5%
59 | CCCC(C)C(=O)N1CCC(n2cccc2C(=O)OC)CC1 (stereo not given) | 12.2%
60 | O=C(NCCN1CCOCC1)c1cc(COc2ccccc2F)[nH]n1 | 63.7%
61 | O=C(Nc1ccc2c(c1)C(=O)NC2)c1ccc(S(=O)(=O)C(F)(F)F)cc1 | 55%
62 | COCCc1ncc(CN2C[C@@H](C(=O)O)[C@H](C(C)C)C2)cn1 | 50.2%
63 | O=C(c1cc(=O)c(OCc2ccccc2F)co1)N1CCSCC1 | 21.5%
64 | CN(C)C(=O)COC[C@@H]1CC[C@H]2[C@H](CCN2c2ccccn2)O1 | 11.4%
65 | CC(C)CC(C)N(C)C(=O)c1nc(S(C)(=O)=O)n2ccccc12 (stereo not given) | 1.8%
66 | COCCN(C)C[C@@H]1CN(C(=O)c2ccc(O)c(Cl)c2)C[C@@H]1CO | 46.1%
67 | Cc1cc(C2CCCN2C(=O)NCc2ccccn2)on1 (stereo not given) | 48.5%
68 | COC1(CNC(=O)c2ccsc2)CCSC1 (stereo not given) | 5.91%
69 | CCNC(=O)[C@@H]1C[C@H](N)CN1Cc1ccc(Sc2ccc(C)cc2)o1 | 67.5%
70 | CCCN1CCC(NC(=O)c2csc(C)c2-c2ccccc2)CC1 | 81.5%
71 | CCn1nc(CC(C)C)cc1C(=O)N1C[C@H](O)[C@@H](N2CCCCC2)C1 | 29.7%
72 | O=C1[C@H]2CN(Cc3nccs3)C[C@H]2CN1c1ccsc1 | 32.4%
73 | CC1CN(C(=O)c2ccc(=O)n(C)c2)c2ccccc2NC1=O (stereo not given) | -12.2%
74 | O=C(NC1CCCN(c2ccccc2Cl)C1)c1c[nH]nn1 (stereo not given) | 21.1%
75 | CC(C)(C)c1n[nH]c(C2CN(C(=O)c3cc(C4CC4)[nH]n3)CCO2)n1 (stereo not given) | -21.2%
76 | CCNC(=O)c1nnc2ccc(N3CCOCC3)cc2n1 | 30%
77 | CC(NC(=O)N1CCC1)c1ccc(S(C)(=O)=O)cc1 (stereo not given) | 18.4%
78 | COc1nn(C)c2c1CCCN(C(=O)c1ccc[nH]1)C2 | -15.7%
79 | Cc1sc(CN)nc1-c1ccccc1 | 6.54%
80 | O=C(Nc1ccc2c(c1)OCCO2)N1CCCN(Cc2cccs2)CC1 | -14.1%
81 | COCc1nc(CN(CC(N)=O)C(C)C)cs1 | 42%

Row | Structure (SMILES) | INHIBITION
82 | CC(=O)N(CCc1ccccc1)CC(=O)NC(C)(C)C#N | 59.7%
83 | O=C(Cc1ccc(F)cc1)NCCNc1cc(N2CCCC2)cnn1 | 34.6%
84 | c1ccc(Cn2cc3c(n2)C(CNCC2CCOCC2)OCC3)nc1 (stereo not given) | -7.7%
85 | CC(C)NC(=O)NC[C@H]1OC[C@@H](NCc2ccncc2)[C@@H]1O | -48.1%
86 | COc1ccc(C(C)NCc2scnc2C)cc1Cn1cccn1 (stereo not given) | 35.3%
87 | COc1cc(C2CC(=O)c3c(O)cc(O)cc3O2)ccc1O (stereo not given) | -17.1%
88 | O=C(O)CCc1cc2n(n1)CCCN(C(=O)c1ccc3cc[nH]c3c1)C2 | 8.47%
89 | COCCN1CCC2(CC1)CC(c1cccnc1)CO2 (stereo not given) | 16.4%
90 | Cc1csc(N2CCN(C3CCc4ccccc4C3)CC2)n1 (stereo not given) | 53%
91 | CC(c1ccco1)N(C(=O)NCc1ccon1)C1CC1 (stereo not given) | 72.6%
92 | CCC(CN1CCCC1)NC(=O)Cc1c(C)[nH]c2c(C)cc(C)cc12 (stereo not given) | 41.2%
93 | COc1cccc(C2SCC(=O)Nc3n[nH]cc32)c1OC(C)C (stereo not given) | 40%
94 | O=C(CCN1CCCCO1)NC1CCCN(CC2CCCCC2)C1 (stereo not given) | 11.2%
95 | Cc1nn(C)c(N(C)C)c1CNCc1cccnc1N1CCOCC1 | -69.3%
96 | Cc1cc(NCCN)nc(-c2ccccc2O)n1 | 17.7%
97 | NC(=O)c1ccc(NC(=O)c2ccncc2Cl)cn1 | 13.8%
98 | O=c1[nH]nc2c(S(=O)(=O)N3CCCCC3)cccn12 | 51%
99 | Cc1cn2c(=O)c(-c3ccnc(N4CCC[C@@H]4CO)n3)cnc2s1 | 4.08%
100 | CC(C)c1nc(CSc2nnc(-c3cccs3)n2CC(N)=O)no1 | -49.7%
101 | c1ccc(CCN2CCCC2c2ccnc(Nc3cnccn3)n2)cc1 (stereo not given) | 25.8%
102 | CC(=O)N1CCCN(C(C)c2ccc(Br)cc2)CC1 (stereo not given) | -19.2%
103 | CCOc1cc(C(=O)N2CCCC(n3nc(C)nc3C)C2)ccn1 (stereo not given) | -11.9%
104 | O=C(C1CC1)N1CCC2(CC1)CNc1ccc(F)cc12 | 8.85%
105 | Cc1nc(CN2C(=O)CC[C@@H]3[C@H]2CCN3C(=O)C2CCCO2)cs1 (stereo not given in full) | 15.4%

— ChEMBL document CHEMBL4513216, “Probing the Open Global Health Chemical Diversity Library for Multistage-Active Starting Points for Next-Generation Antimalarials” (ACS Infect Dis, 2020)
